BRCA1 expr up: qHTS Assay to Identify Small Molecule Activators of BRCA1 Expression | MCF7-BRCA1-FFLuc reporter, luminescence, 48 h; response scale: scaled: vehicle 0%, 10 µM genistein 100% | Potency, µM (titrated, usually from 46.1 µM), for inactives: top-dose activation, usual class: activators | hit rate 1.1% among 380,000; note: nearly all actives have a fitted effect of over 80% in size
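Cells: MCF7-BRCA1-FFLuc, 2000/well. Exposure: 48 h, 37 °C, 5% CO2. Read: luminescence, 15 min post-substrate. Controls: genistein 10 microM (maximal activation), DMSO (neutral).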
PLK1 PBD block: qHTS for Inhibitors of PLK1-PDB (polo-like kinase 1 - polo-box domain): Primary Screen | Serine/threonine-protein kinase PLK1 (Homo sapiens), P53350 | Plk1 PBD binding of FITC phosphopeptide, fluorescence polarization | Potency, µM, for inactives: max response, negative = inhibition, actives largely listed as inhibitors | hit rate 2.8% among 360,000; note: series mostly up to about 57 µM; % is set by controls: 0 for no effect and ±100 for the full control effect; nearly all actives have a fitted effect of over 65% in size
Tb PFK inh: qHTS Assay to Find Inhibitors of T. brucei phosphofructokinase; AID 485367, 2010; ATP-dependent 6-phosphofructokinase (Trypanosoma brucei brucei), O15648; T. brucei PFK, ADP-Glo luminescence; hit rate 0.17% among 330,000; Potency, µM (top dose mostly 57.5 µM), inactives show at the highest dose activity, negative = inhibition, hits mostly inhibitors;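 note: 0% = uninhibited 1x PFK enzyme wells and -100% = no-enzyme wells; nearly all actives have a fitted effect of over 60% in size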
Target sequence (O15648 whole entry, looked up): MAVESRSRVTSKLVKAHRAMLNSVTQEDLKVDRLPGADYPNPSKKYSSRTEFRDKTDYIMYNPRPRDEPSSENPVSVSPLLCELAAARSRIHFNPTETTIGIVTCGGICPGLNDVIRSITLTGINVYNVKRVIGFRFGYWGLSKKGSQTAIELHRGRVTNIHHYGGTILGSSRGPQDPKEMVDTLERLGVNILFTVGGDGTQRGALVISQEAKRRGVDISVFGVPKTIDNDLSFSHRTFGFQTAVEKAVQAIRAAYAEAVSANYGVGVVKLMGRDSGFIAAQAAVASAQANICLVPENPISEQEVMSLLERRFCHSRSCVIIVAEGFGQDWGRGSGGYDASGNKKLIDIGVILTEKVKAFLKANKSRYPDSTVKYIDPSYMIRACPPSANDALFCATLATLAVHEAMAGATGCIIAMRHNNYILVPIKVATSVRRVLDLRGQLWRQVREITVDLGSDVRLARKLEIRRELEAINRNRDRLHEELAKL
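PFK 1.25 nM, F6P 0.5 mM, ATP 0.1 mM, 0.1 M TEA pH 8.0, 5 mM MgCl2, 0.01% Tween20, 0.1% BSA; 45 min RT. ADP-Glo readout. qHTS titration up to 57 uM; curves fitted, compounds curve-classed.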
VDR inh: Inhibitors of the vitamin D receptor (VDR): qHTS; Potency, µM, inactives show max response, negative = inhibition, usual class: inhibitors; hit rate 0.93% among 400,000; Vitamin D3 receptor (Homo sapiens), P11473; VDR-SRC2-3 peptide fluorescence polarization, 2 h; AID 504847, 2011; note: % is set by controls: 0 for no effect and ±100 for the full control effect
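VDR–SRC2-3 interaction, FP format. Cmpds 23 nl via pintool, brief spin, 2 h ambient incubation.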
VDR inh confirm: qHTS for Inhibitors of the vitamin D receptor (VDR): Hit Validation in Primary Screen; AID 602199, 2012; VDR-coactivator inhibition assay, qHTS confirmation; Potency, µM, most hits filed as inhibitors; hit rate 89% among 840; shares compounds with VDR inh
VDR FP fluor: qHTS for Inhibitors of the vitamin D receptor (VDR): Hit Validation using a Fluorescein Assay | shares compounds with VDR inh | VDR-coactivator binding, fluorescein fluorescence polarization | Potency, µM (titrated, usually from 57.1 µM), inactives show top-dose activity change, negative = inhibition, usual class: inhibitors | hit rate 48% among 840 | AID 602200, 2012
VDR bla reporter: qHTS for Inhibitors of the vitamin D receptor (VDR): Hit Validation using a Beta-Lactamase Assay; Potency, µM (top dose mostly 46.1 µM), inactives show top-dose activity change, negative = inhibition, usual class: inhibitors; shares compounds with VDR inh; VDR beta-lactamase reporter cells, FRET ratio; cells co-treated with VDR agonist LG190178; AID 602202, 2012; hit rate 23% among 840; note: % is set by controls: 0 for no effect and ±100 for the full control effect
VDR cytotox: qHTS for Inhibitors of the vitamin D receptor (VDR): Hit Validation using a Cytotoxicity Assay; Potency, µM (doses to about 48.3 µM), inactives show at the top dose activity change, negative = cytotoxicity, actives largely listed as cytotoxic; cytotoxicity counter-screen, cell viability, qHTS; hit rate 18% among 840; shares compounds with VDR inh;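 note: plate controls were DMSO for no effect and high-concentration cycloheximide for full effect; nearly all actives have a fitted effect of over 75% in size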
The depositor's hits bear a star; ? = inconclusive; . = no result shown; [ ] = another dose, or the depositor's remark. Most compounds without a hit are left out; they make up all but 3.9% or so of the library. Calls come from the whole dose curve; as a rule, active = well fitted curve in the direction sought with a large enough effect; inconclusive = small, poorly fitted or top-dose-only effect, or another doubt; inactive = no such curve, though single readings can be large; an effect the other way counts as inactive or inconclusive. Potency is the fitted concentration of half-maximal effect.

SMILES	BRCA1 expr up	PLK1 PBD block	Tb PFK inh	VDR inh	VDR inh confirm	VDR FP fluor	VDR bla reporter	VDR cytotox
O=C(COC(=O)c1cccnc1)Nc1cccc(Cl)c1	-0.9%	-3.3%	-8.1%	11.3%	.	.	.	.
Cc1ccc(NC(=S)NC(=O)c2sc3ccccc3c2Cl)c(C(=O)O)c1	.	.	27.7%	.	.	.	.	.
CC(=O)c1ccc(NC(=O)C2CC2c2ccccc2)cc1 (centres undefined)	40.9%	?	.	-6.1%	.	.	.	.
Oc1c(C(c2ccccc2)N2CCOCC2)ccc2ccccc12 (centres undefined)	-2.6%	1.19µM*	.	20µM*	4.74*	3.16µM*	3.0%	?
Cc1ccc(-c2csc3nc[nH]c(=O)c23)cc1	12.4%	-10.9%	-1.5%	0.0%	.	.	.	.
O=C(/C=C/c1cccc([N+](=O)[O-])c1)c1cccs1	-45.7%	-29.1%	-1.6%	?	5.62*	7.94µM*	-3.3%	?
CCn1c(CSc2nnc(-c3ccncc3)n2CCOC)nc2cc(C(=O)O)ccc21	-5.8%	-7.3%	6.5%	12.6µM*	21.2*	21.9%	4.5%	18.9%
COC(=O)[C@H](C)NC(=O)c1cc2c(cn1)[nH]c1ccccc12	-25.4%	1.34µM*	-25.2%	22.4µM*	3.36*	?	16.6%	-10.9%
COc1ccc(-c2cc(N)n(S(=O)(=O)c3c(F)c(F)c(F)c(F)c3F)n2)cc1OC	-103.7%	1.19µM*	24.9%	?	5.01*	7.08µM*	5.8µM*	21.2µM*
CCCc1nc2ccccc2n1C(CCSC)C(=O)NC(C)(C)C (centres undefined)	.	-3.5%	.	.	.	.	.	.
CC(C)(C)C(=O)Nc1ccc2c(c1)C(=O)C(=O)c1ccccc1-2	-31.1%	.	.	8.91µM*	1.26*	1µM*	4.11µM*	5.97µM*
NC(=O)c1ccc(N=C2C(=O)Nc3ccc([N+](=O)[O-])cc32)cc1	-6.7%	?	-7.4%	?	0.631*	0.708µM*	-16.2%	-20.9%
CCN1/C(=C/c2ccc3ccccc3[n+]2CCCS(=O)(=O)[O-])C=Cc2cc(C)ccc21	-0.5%	-4.8%	-4.6%	-4.5%	.	.	.	.
O=C1C(Cl)=C(NS(=O)(=O)c2ccc([N+](=O)[O-])cc2)C(=O)c2ccccc21	-93.5%	?	-7.4%	22.4µM*	5.97*	?	?	?
CC(=O)c1ccc(N=C2C(=O)Nc3ccccc32)cc1	-23.2%	?	-11.4%	3.98µM*	3.36*	3.55µM*	15.7%	-6.5%
COc1ccc(Cl)cc1NC(=O)c1c(NCc2sccc2C)sc2c1CCCC2	-47.4%	.	.	17.8µM*	3.55*	3.16µM*	1.5%	11.7%
CC(C)c1ccc(NC(=O)CSc2ncnc3c2sc2ccccc23)cc1	.	.	.	1.5%	.	.	.	.
O=C(Nc1ccc2ccccc2c1)c1ccc(Cl)cc1Cl	?	-0.9%	-15.2%	-10.8%	.	.	.	.
COc1ccc(NC(=O)/C(Cl)=C(/Cl)S(=O)Cc2ccccc2)cn1 (centres undefined)	-84.7%	2.12µM*	-10.9%	14.1µM*	4.23*	?	?	?
O=[N+]([O-])/C=C/c1cn(Cc2ccccc2)c2ccccc12	-88.4%	?	-4.4%	14.1µM*	11.9*	?	?	?
COc1ccc(CCn2c(C)ccc2C)cc1OC	.	.	-0.9%	.	.	.	.	.
CCc1ccc(C(=O)/C=C/c2ccc([N+](=O)[O-])o2)cc1	-13.2%	5.97µM*	1.3%	31.6µM*	6.7*	?	16.4µM*	?
CCOc1ccccc1C1N=C(c2ccc(OC)cc2)CC(c2ccccc2O)N1 (centres undefined)	22.5%	-18.4%	-4.9%	?	?	?	?	2.5%
COc1cc(OC)c(NC(=O)NCc2ccc3c(c2)CCN3C(=O)c2ccccc2)cc1Cl	-14.0%	.	.	11.4%	.	.	.	.
Cc1cc(NC(=O)CSc2nccn2-c2cccc(F)c2)no1	-0.9%	-3.7%	-2.2%	8.5%	.	.	.	.
SMILES	BRCA1 expr up	PLK1 PBD block	Tb PFK inh	VDR inh	VDR inh confirm	VDR FP fluor	VDR bla reporter	VDR cytotox
Oc1ccc(C(=S)N2CCN(c3cccc(Cl)c3)CC2)cc1	-39.2%	8.44µM*	-12.6%	?	?	?	-23.2%	3.7%
Cc1ccc(CNC(=O)NCc2noc3ccc(C)cc23)cc1	.	.	.	12.0%	.	.	.	.
N#Cc1c(NC(=O)Cn2nc(C(F)(F)F)c3c2CCCC3)sc2c1CCC2	-26.5%	2.99µM*	?	79.4µM*	6.7*	?	4.5%	-0.4%
CC(=O)c1cc(Cl)ccc1OC(=O)c1ccco1	21.2%	-10.1%	-0.5%	-11.7%	.	.	.	.
CCOC(=O)[C@H]1[C@H]2COc3ccc(C)cc3[C@@H]2N2C(=O)c3cc(Br)ccc3NC(=O)[C@@]12C	-38.1%	1.3%	5.6%	-30.1%	.	.	.	.
C=C1NN(Cc2ccccc2)C(=O)N1c1ccc(OCc2ccccc2)cc1	83.2%	.	.	.	.	.	.	.
CC1(C)CC(=O)C(C(c2ccc(Br)cc2)C2C(=O)CC(C)(C)CC2=O)C(=O)C1	-25.7%	18.9µM*	1.8%	25.1µM*	29.9*	17.8µM*	23.7%	8.7%
CCOC(=O)CSC1=NC(=O)/C(=C\c2ccc(Cl)cc2)S1	?	0.844µM*	8.6%	79.4µM*	8.44*	75.0%	?	?
CCc1ccc(C2=C(C)C(N3CCC(C(=O)Nc4ccc(F)cc4)CC3)=NS2(=O)=O)cc1	.	.	.	0.6%	.	.	.	.
O=C1ON=C(c2ccccc2)/C1=C/c1ccco1	-0.1%	1.06µM*	2.2%	?	8.44*	?	-30.3%	?
NS(=O)(=O)c1ccc(NC2=CC(=O)C(=O)c3ccccc32)cc1	-57.5%	26.7µM*	1.5%	?	14.1*	7.94µM*	?	?
COc1ccc(/C=C2/C(=O)ON=C2c2ccccc2)cc1OC	-14.0%	1.89µM*	-0.2%	39.8µM*	21.2*	?	-2.9%	-7.4%
CCN(CC)c1ccc(N=Cc2ccc([N+](=O)[O-])o2)cc1	-88.0%	-23.0%	-6.6%	?	7.94*	1.7%	3.2%	-7.7%

Screens deposited in PubChem BioAssay by National Center for Advancing Translational Sciences (NCATS).
